{
  "source": "PubChem BioAssay (EPA / NIEHS)",
  "note": "Inconclusive results are not listed. Calls of active or inactive are those of the source. The calls were made as follows: active = hit-call score of the fitted dose curve at least 0.9, where 1 is the maximum; inconclusive = response in the unintended direction; inactive = score below 0.9.",
  "data": [
    {"assay": "CCTE_Deisenroth_AIME_384WELL_CTox_Inactive: Cytotoxicity Assessment (CTOX) in CCTE's 384-well Estrogen Receptor Transactivation Assay without AIME metabolic competence (metabolism negative), Deisenroth Lab (AID 2284039);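 also: cell viability via live-cell protease substrate cleaved to fluorescent probe; cells exposed 24 h to medium preincubated 2 h with alginate-water beads without S9; loss of fluorescence signal means loss of viability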", "method": "CCTE_Deisenroth_AIME_384WELL (AIME metabolism assay) is a cell-based, single-readout assay that uses VM7Luc4E2, a human mammary gland/breast cell line, with measurements taken at 24 hour after chemical dosing in a 384-well plate.CCTE_Deisenroth_AIME_384WELL_CTox_Inactive is one of four assay components measured or calculated from the CCTE_Deisenroth_AIME_384WELL assay. It is designed to make measurements of a protease substrate, a type of viability indicator, as detected with substrate cleavage to a fluorescent probe in living cells.CCTE_Deisenroth_AIME_384WELL_CTox_Inactive is a component of the CCTE_Deisenroth_AIME_384WELL assay that measures the effect of retroftting the VM7Luc ERTA assay with the Alginate Immobolization of Metabolic Enzymes (AIME) metabolism method. AIME is optimized to impart phase I hepatic metabolism using phenobarbital/beta-naphthoflavone induced hepatic S9 from male Sprague Dawley rats. Parent chemicals are incubated for 2 hours in the AIME assay prior to transfer to the VM7Luc ERTA assay plate. […] This endpoint evaluates cytotoxicity in metabolism negative mode. Using a type of flourescent probe in VM7Luc cells, loss-of-signal activity can be used to understand loss of viability. This assay endpoint, CCTE_Deisenroth_AIME_384WELL_CTox_Inactive, was analyzed with bidirectional fitting in the ERTA assay.\nThe AIME procedure consists of a preparative \"pre-stamping\" step using a barium chloride/poly-L-lysine (PLL) solution followed by \"stamping\" the lid in alginate-hepatic S9 (metabolism positive) or alginate-water (metabolism negative) to form microspheres. Once stamping is completed, the AIME lids are placed in duplicate microplates (metabolism positive or negative) containing chemical solutions and incubated for two hours to facilitate metabolic reactions. The conditioned medium, containing parent chemical or metabolites, is then transferred to the cell-based VM7Luc Estrogen Receptor Transactivation Assay (ERTA) for 24 hours. A typical experimental design tests a 10-point concentration series (0.002 - 200 uM) for 8 compounds (96-well format)1 or 32 compounds (384-well format)2 in single technical replicate. AIME assay controls include trans-stilbene (bioactivated control) and ethylparaben (bioinactivated control). ERTA assay plate controls include 17-beta estradiol (positive control) and DMSO (solvent control). Experiments typically comprise a minimum of four experimental replicates (n=4).", "values": [
      {"smiles": "O=C(O)Cn1c(=O)n(Cc2ccc(Br)cc2F)c(=O)c2ccc(Cl)cc21", "outcome": "inactive"},
      {"smiles": "CCCCCCCCCC(=O)O", "outcome": "inactive"},
      {"smiles": "CCCCCCCCOC(=O)c1cc(O)c(O)c(O)c1", "AC50": "19.8 µM (active)"},
      {"smiles": "C[C@]12CC[C@@H]3c4ccc(O)cc4CC[C@H]3[C@@H]1CCC2=O", "outcome": "inactive"},
      {"smiles": "CO[C@H]1/C=C/O[C@@]2(C)Oc3c(C)c(O)c4c(O)c(c(/C=N/N5CCN(C)CC5)c(O)c4c3C2=O)NC(=O)/C(C)=C\\C=C\\[C@H](C)[C@H](O)[C@@H](C)[C@@H](O)[C@@H](C)[C@H](OC(C)=O)[C@@H]1C", "AC50": "63.7 µM (active)"},
      {"smiles": "C[C@]12CC[C@@H]3c4ccc(O)cc4CC[C@H]3[C@@H]1CC[C@H]2O", "outcome": "inactive"},
      {"smiles": "Oc1ccccc1", "outcome": "inactive"},
      {"smiles": "c1ccc2n[nH]nc2c1", "outcome": "inactive"},
      {"smiles": "Cc1oc2c(NC(=O)c3c(Cl)cccc3Cl)cccc2c1C(C)(C)O", "outcome": "inactive"},
      {"smiles": "CC1(C)NC(=O)N(c2ccc([N+](=O)[O-])c(C(F)(F)F)c2)C1=O", "outcome": "inactive"},
      {"smiles": "CCCCCCCCCCCO", "AC50": "100 µM (active)"},
      {"smiles": "CC(O)CC(C)(C)O", "note": "(configuration not stated)", "outcome": "inactive"},
      {"smiles": "OCCO", "outcome": "inactive"},
      {"smiles": "CC(C)(C)c1cc(/C=C2\\SC(N)=NC2=O)cc(C(C)(C)C)c1O", "outcome": "inactive"},
      {"smiles": "c1ccc2ccccc2c1", "outcome": "inactive"},
      {"smiles": "Cc1cn([C@H]2C[C@H](N=[N+]=[N-])[C@@H](CO)O2)c(=O)[nH]c1=O", "outcome": "inactive"},
      {"smiles": "CCCOC(=O)c1cc(O)c(O)c(O)c1", "outcome": "inactive"},
      {"smiles": "Oc1ccc2ccccc2c1", "outcome": "inactive"},
      {"smiles": "CCN(CC)C(=O)c1cc(S(=O)(=O)Cc2ccccc2)c(N2CCC(c3ccccc3)CC2)cc1N(CC)CCN(C)C", "outcome": "inactive"},
      {"smiles": "CC[C@H](NC(=O)c1cc(F)ccc1NS(=O)(=O)c1cccc2cccnc12)c1ccccc1", "outcome": "inactive"},
      {"smiles": "Cc1ncc(CO)c(CO)c1O", "outcome": "inactive"},
      {"smiles": "O=C(Nc1ccc(Cl)cc1)Nc1ccc(Cl)c(Cl)c1", "AC50": "0.393 µM (active)"}
    ]}
  ]
}
